KAT2A inh: inhibitors of human GCN5L2 histone acetyltransferase | GCN5L2 HAT assay, ThioGlo1 CoA-SH fluorescence | 0.21% of 390,000 active | AID 504327 | Potency, µM (highest dose often 58.9 µM), hits mostly inhibitors | Q92830
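ThioGlo1-coupled HAT assay: 20nM GCN5L2, 70uM acetyl-CoA, 75uM H3(1-25) peptide, pH 7.5. Fluorescence read at 340/540nm at start and after 20 min at room temperature.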
Pol eta inh: inhibitors of human DNA polymerase eta | recombinant Pol eta, fluorescent DNA replication assay | AID 588591 | Q9Y253 | 1.2% of 390,000 active | Potency, µM (series often up to 114 µM), hits mostly inhibitors
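Fluorescent replication assay: 50 nM final substrate added after a 15 min room-temperature compound preincubation with 10 nM enzyme. Signal taken at 0 min and again at 10 min.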
Pol kappa inh: DNA polymerase kappa (human) inhibition; Q9UBT6; purified Pol kappa, fluorescent DNA synthesis assay, 10 min; Potency, µM (doses to about 107 µM), most hits filed as inhibitors; 0.53% of 400,000 active; AID 588579
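Enzyme at 10 nM met test compounds for 15 min at room temperature. Substrate addition (50 nM final) began the reaction, which was monitored by fluorescence at 0 and 10 min.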
GLS inhibitor: blocks human kidney-isoform glutaminase activity. O94925. GLS enzymatic activity, qHTS titration. Potency, µM (series often up to 45.5 µM), actives largely listed as inhibitors. 0.21% of 410,000 active. AID 624170
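Two-point fluorescence kinetic (t0, 30 min RT) for hKGA; glutamate detected via glutamate oxidase–HRP–Amplex Red. Substrate: 1 mM L-glutamine solution; buffer 45 mM KH2PO4, pH 8.2.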
POLB inh: DNA polymerase beta (human) inhibition | Potency, µM (titrated, usually from 114 µM), actives largely listed as inhibitors | 1.3% of 340,000 active | P06746 | Pol beta primer extension/strand displacement, fluorescence kinetic | AID 485314
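10 nM enzyme + cpd, 15 min RT; start with substrate 50 nM final; read 0 min and after 10 min RT. Corrected, normalized data; 4-parameter Hill curve fit.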
POLI inh: DNA polymerase iota (human) inhibition; 1% of 390,000 active; Potency, µM (top dose mostly 115 µM), actives largely listed as inhibitors; Pol iota fluorescent replication assay, 10 min
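Fluorescent replication assay read twice, at 0 min and 10 min after adding 50 nM (final) substrate. Enzyme (10 nM) and compounds were first incubated 15 min at room temperature; enzyme-free buffer wells were negative controls.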
Large screens that a line does not name were inactive; ! = a repeat was not active. Rows were chosen to be rich in hits. Some 2.4% of all compounds tested hit in one or more screens of this group. Calls come from the whole dose curve; as a rule, active = well fitted inhibition curve with a large enough effect; inconclusive = small, poorly fitted or top-dose-only effect, or another doubt; inactive = no such curve, though single readings can be large or run the other way.

O=C(CCCCCn1c(=S)[nH]c2cc3c(cc2c1=O)OCO3)N1CCN(C(=O)c2ccco2)CC1	Pol eta inh inconclusive, POLB inh inconclusive, POLI inh 28µM
Cc1ccc(C(=O)Nc2cccc(C(F)(F)F)c2)cc1NC(=O)c1ccno1	none
CC(C)C[C@@H](CN=[N+]=[N-])N1CCN(CCc2ccccc2)CCC1=O	none (no result: KAT2A inh, Pol eta inh, GLS inhibitor, POLB inh)
O=C1CN(CCN2CC(=O)NC(=O)C2)CC(=O)N1	none (no result: KAT2A inh, Pol eta inh, GLS inhibitor, POLB inh)
CCN(Cc1ccccc1)c1ccc(/C=N/NS(=O)(=O)c2cccc([N+](=O)[O-])c2)cc1	none
Cc1cc(C)cc(N2CCn3c2nc2c3c(=O)n(Cc3ccc(Cl)cc3)c(=O)n2C)c1	none
Cc1cc(=O)oc2c3c(cc(OCC(=O)N4CCC(C(=O)O)CC4)c12)OC(C)(C)CC3	KAT2A inh 17.8µM
CCCn1nc([N+](=O)[O-])c(C(C#N)c2nc3ccccc3o2)c(Cl)c1=O (stereo unspecified)	Pol eta inh 22µM, POLI inh inconclusive
CC[C@H]1C(c2ccc(F)cc2)=NN(c2ccccc2)[C@@H]1CO	KAT2A inh 40µM! (no result: POLB inh)
Nc1ccc(Oc2ccc(N)c([N+](=O)[O-])c2)cc1[N+](=O)[O-]	none (no result: KAT2A inh, Pol kappa inh, POLB inh, POLI inh)
CCCCNC(=O)[C@@H]1CC=C[C@@H]2CCN(Cc3ccc(OC)c(OC)c3)C(=O)[C@@H]21	none (no result: KAT2A inh, Pol eta inh, GLS inhibitor, POLB inh)
CCc1ccc(C2c3c(-c4ccccc4)n[nH]c3C(=O)N2c2ccc(C(=O)O)cc2)cc1 (stereo unspecified)	GLS inhibitor 16µM
CCOCCc1nnc(NC(=O)Cc2ccc(Br)cc2)s1	POLB inh 89.1µM
Cn1c(N2CCOCC2)nc2c1c(=O)n(Cc1ccc(Cl)cc1)c(=O)n2C	GLS inhibitor 13µM (no result: KAT2A inh, POLB inh)
O=C(N/N=C/c1ccccc1C(=O)O)c1ccc(COc2cccc3cccnc23)cc1	Pol eta inh 40µM, Pol kappa inh inconclusive, POLB inh inconclusive, POLI inh inconclusive
COC(=O)[C@@H]1C[C@]2(Br)c3ccccc3N(S(=O)(=O)c3ccccc3)[C@@H]2N1C(=O)OC	none (no result: KAT2A inh, POLB inh)
Nc1c(C(=O)OCC(=O)Nc2cccc([N+](=O)[O-])c2)[nH]c(=O)[nH]c1=O	Pol eta inh 25µM, POLI inh inconclusive (no result: POLB inh)
CC(C)Sc1oc(-c2ccco2)nc1S(=O)(=O)c1ccc(F)cc1	Pol eta inh 71µM, Pol kappa inh inconclusive, POLB inh 28µM, POLI inh inconclusive
Cc1ccc(-c2nnc(SCC(=O)Nc3sc(C)c(C)c3C#N)n2C)cc1	Pol eta inh inconclusive, POLB inh 22µM
Cc1sc2ncnc(SCC(=O)NC(=O)NCc3ccco3)c2c1C	Pol eta inh 89µM, Pol kappa inh inconclusive, POLB inh 11µM, POLI inh inconclusive
COc1ccccc1Nc1cc(C)nc2nc(-c3ccccc3)nn12	none
Cc1ccc2[nH]c(C(=O)Nc3ccccc3)cc2c1	POLB inh inconclusive
Cc1ccc(N(C)S(=O)(=O)c2ccc3[nH]cc(C(=O)O)c(=O)c3c2)cc1C	POLI inh inconclusive
Cc1n[nH]c(C)c1CCOc1ccc(C(C)C)cc1	none (no result: KAT2A inh)
COc1ccc(C(C)NC(=O)CN(c2cc(OC)ccc2OC)S(=O)(=O)c2ccccc2)cc1 (stereo unspecified)	Pol eta inh inconclusive, POLB inh 20µM, POLI inh inconclusive
Cc1cc(C)n(C(CC(=O)N2CCc3ccccc3C2)C(=O)O)n1 (stereo unspecified)	Pol kappa inh inconclusive, GLS inhibitor inconclusive, POLB inh inconclusive, POLI inh 79µM
O=C1CC(=O)N(CCNc2ncc(C(F)(F)F)cc2Cl)C(=O)N1	Pol kappa inh inconclusive, POLB inh 56.2µM, POLI inh 25.1µM
Cc1sc2ncnc(NCc3ccco3)c2c1C	Pol eta inh inconclusive, POLB inh 45µM, POLI inh inconclusive
Cc1cc(C)cc(NC(=O)c2cc3c(=O)n(Cc4ccco4)ccc3nc2C)c1	none
Cc1ccc2c(c1C)-c1c(ccc(C)c1C)C(=O)C2=O	Pol eta inh 22µM, POLI inh 25µM (no result: KAT2A inh, POLB inh)
O=C(NC1CCSC1=O)c1cccc(C(=O)NC2CCSC2=O)c1 (stereo unspecified)	Pol eta inh inconclusive, POLB inh 50.1µM, POLI inh inconclusive
COCCC(=O)N1CCc2c([nH]c3ccccc23)C1C(C)(C)C (stereo unspecified)	none
Cc1cccc(NC(=O)C(C)SCc2nc3sc(C)c(C)c3c(=O)[nH]2)n1 (stereo unspecified)	Pol eta inh inconclusive, POLB inh inconclusive, POLI inh inconclusive
O=C1C(=O)c2ncccc2-c2cccnc21	Pol kappa inh 8.9µM (no result: Pol eta inh, POLB inh, POLI inh)
CC(C)(C)c1ccc(OCCn2c(CCNC(=O)C3CCCCC3)nc3ccccc32)cc1	POLI inh inconclusive (no result: KAT2A inh, Pol eta inh, GLS inhibitor, POLB inh)

Screens from PubChem.
